High-throughput results from PubChem BioAssay.
In the library only some 3.6% were active in any assay of this set; here they are far more common.
Bead autofluor: counter-screen for toxin protease inhibitors: compound fluorescence | compound autofluorescence counterscreen, microsphere flow cytometry; stronger effect = higher value | fluorescence intensity (test concentration not listed) | 360,000 compounds, 3.1% hits | AID 624483; in the data active = fluorescence intensity above about 16000; inconclusive = no clear call, values can overlap the other calls
Anthrax LF inh2: inhibitors of Bacillus anthracis lethal factor protease | inhibition, % at 10 µM | 360,000 compounds, 0.12% hits | P15917 | multiplex microsphere protease cleavage assay, LF; note: plate controls were buffer without enzyme for full effect and enzyme alone for no effect
Target sequence (P15917 whole entry, looked up): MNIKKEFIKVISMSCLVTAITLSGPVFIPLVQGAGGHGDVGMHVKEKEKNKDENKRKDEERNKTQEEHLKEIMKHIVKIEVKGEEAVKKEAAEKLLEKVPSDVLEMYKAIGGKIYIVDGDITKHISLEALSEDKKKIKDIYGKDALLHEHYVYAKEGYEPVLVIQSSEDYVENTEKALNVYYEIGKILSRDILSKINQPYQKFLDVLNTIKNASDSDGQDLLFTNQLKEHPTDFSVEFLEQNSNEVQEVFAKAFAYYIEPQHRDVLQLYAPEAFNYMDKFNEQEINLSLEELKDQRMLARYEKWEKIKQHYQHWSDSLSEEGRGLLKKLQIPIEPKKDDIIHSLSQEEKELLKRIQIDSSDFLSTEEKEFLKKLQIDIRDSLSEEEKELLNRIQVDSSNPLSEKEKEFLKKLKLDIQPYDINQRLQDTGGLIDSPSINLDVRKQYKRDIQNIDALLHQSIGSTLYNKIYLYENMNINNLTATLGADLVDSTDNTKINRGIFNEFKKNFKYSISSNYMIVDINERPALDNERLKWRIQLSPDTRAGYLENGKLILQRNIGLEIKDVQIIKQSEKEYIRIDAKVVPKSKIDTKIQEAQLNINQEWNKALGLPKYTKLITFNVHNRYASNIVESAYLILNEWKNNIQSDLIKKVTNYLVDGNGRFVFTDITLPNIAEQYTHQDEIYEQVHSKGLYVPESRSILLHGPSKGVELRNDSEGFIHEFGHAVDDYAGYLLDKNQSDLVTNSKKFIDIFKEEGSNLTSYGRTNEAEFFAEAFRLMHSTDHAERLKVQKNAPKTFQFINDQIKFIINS
MazF activator: MazEF (E. coli) toxin RNase activation | P0AE70 | FAM/BHQ RNA-DNA oligo cleavage fluorescence, 5 h | activation, % at 20 µM | 350,000 compounds, 0.32% hits; in the data active = activation above about 50%
BoNT-A LC inh2: BoNT A light chain protease inhibition; multiplex microsphere protease substrate cleavage, flow cytometry; AID 588499; inhibition, % at 10 µM; 360,000 compounds, 0.17% hits; note: plate controls were buffer without enzyme for full effect and enzyme alone for no effect
BoNT-F LC inh: blocks Botulinum neurotoxin F light chain protease. Multiplex microsphere protease cleavage assay, flow cytometry. inhibition, % at 10 µM. 360,000 compounds, 0.22% hits; in the data active = inhibition above about 35%, passing the limit was not always enough; inconclusive = no clear call, values can overlap the other calls; note: plate controls were buffer without enzyme for full effect and enzyme alone for no effect
Numbers without * were called inactive; ? = inconclusive; . = not tested or not shown; + = active, no number. Cut-off read from the data, not from the text of the source, unless noted: active = inhibition above about 30%; inconclusive = no clear call, values can overlap the other calls; inactive = below that.

SMILES	Bead autofluor	Anthrax LF inh2	MazF activator	BoNT-A LC inh2	BoNT-F LC inh
COc1ccc(CNC(=O)c2cn(Cc3ccccc3OC)c(=O)s2)cc1	3990	-4.4	.	-0.4	-7.5
Cc1cccc(NC(=S)NNC(=S)NCc2ccccc2)c1	22617*	-0.2	2.7	1.4	-1.0
NC(=O)COc1ccc(S(=O)(=O)N2CCCC2)cc1	3705	9.5	3.2	0.4	8.1
O=C(NCc1n[nH]c(=S)n1-c1ccccc1)c1ccco1	19724*	-8.5	1.0	9.1	10.5
O=C(c1ccccc1)c1ccc(OCC(O)CN2CCN(S(=O)(=O)N3CCCCC3)CC2)cc1 (configuration not stated)	23589*	-0.4	6.0	0.5	1.6
Cn1cncc1C#Cc1ccc2cc(C(C)(C)O)oc(=O)c2c1	4204	6.7	-6.7	-0.3	-2.2
Clc1ccc(N2O[C@H]3C=C[C@@H]2C3)nc1	5431	0.6	.	0.9	6.3
CC(C)(C)C(=O)Nc1ccc(C(=O)Nc2cccnc2)cc1	23774*	-3.0	9.0	-2.1	-0.1
CCN1CCN(C2=CC3=CC(=C(C#N)C#N)CCC3CC2)CC1 (configuration not stated)	30604*	5.6	+	-8.2	48.4*
Cc1cc2n(n1)SC(Nc1cccc3ccccc13)N2 (configuration not stated)	17932*	-1.0	3.6	6.7	8.6
CCCCCn1c(CN2CCN(c3cccc(Cl)c3)CC2)nc2c1c(=O)[nH]c(=O)n2C	20547*	-8.0	-2.3	0.3	-2.3
COc1ccc(N2C(=O)CCC2=O)cc1	20610*	-2.0	1.8	?	4.6
CC1=C(C(=O)Nc2ccccc2)C(c2cc(CN3CCOCC3)cs2)C2=C(CCCC2=O)N1 (configuration not stated)	3435	1.2	0.5	0.3	-1.0
CCN1C(=O)c2cccc3c(S(=O)(=O)N4CCNCC4)ccc1c23	5452	2.1	-11.7	3.0	2.5
Cn1c(-c2ccc3c(c2)OCO3)cnc1NCc1ccc(Cl)cc1	21164*	-10.6	4.2	-1.8	-4.1
O=C(Nc1ncccc1O)c1ccc(Cl)c(S(=O)(=O)N2CCCC2)c1	3524	-2.4	-0.9	0.0	5.6
Cc1cc2cc(C(c3nnnn3Cc3ccco3)N3CCc4ccccc43)c(=O)[nH]c2cc1C (configuration not stated)	2868	-5.9	79.2*	-2.7	-12.5
c1csc(-c2ncc3ccccn23)c1	3405	15.2	9.8	14.0	20.6
COc1ccc(-n2cc3c(-c4cccc(Br)c4)nnc(C)c3n2)cc1	48432*	17.3	51.8*	7.7	30.9
COc1ccccc1NC(=O)C1CCCCN1S(=O)(=O)c1ccc(F)cc1 (configuration not stated)	16434*	-1.6	-4.8	0.8	3.1
CC(=O)OCC12COC3c4ccccc4OC(C)(CC1C)C3C2C (configuration not stated)	4460	-3.8	-0.2	-0.7	0.6
Cc1nc2nc(C)c(CCC(=O)N3CCN(c4ccccn4)CC3)c(C)n2n1	23157*	-5.3	-3.2	-1.2	-3.4
C=C(C)c1ccc(C(C)(C)NC(=O)N(Cc2ccccc2)Cc2ccco2)cc1	22989*	-2.0	-1.3	?	-1.1
O=C(Nc1ccccc1N1CCCCC1)c1ccccc1F	23407*	-2.4	-0.3	-1.1	-5.1
Cc1ccc(SCC(=O)NCCN2C(=O)CSC2=O)cc1C	23097*	-0.6	3.5	-0.5	1.0
SMILES	Bead autofluor	Anthrax LF inh2	MazF activator	BoNT-A LC inh2	BoNT-F LC inh
COc1cccc(CN(C)C(=O)C2CC(=O)N(c3ccc4c(c3)OCCO4)C2)c1 (configuration not stated)	.	.	5.4	.	.
CN(C)C(=O)CSc1nnc(CCN)o1	22720*	-0.5	-1.0	-0.6	1.3
Cc1cc(C(=O)Nc2nnc(C3CCCCC3)s2)no1	9531	0.5	-2.8	0.0	-2.8
C=CCOc1ccc(C(=O)n2cc(C(=O)OC)c3ccccc32)cc1	3502	-8.3	-2.2	-1.7	-10.6
COc1cc(C(C)=O)ccc1OCC(=O)NCC(c1ccc(F)cc1)N1CCOCC1 (configuration not stated)	4146	-4.2	9.8	0.1	3.0
O=C(NNc1ccccc1)Nc1cc(Cl)ccc1Cl	3647	-3.1	3.9	-0.2	-3.4
O=C(CCCc1ccccc1)NCCCN1CCOCC1	22241*	2.9	13.4	2.0	3.7
Cc1cc(N2CCOCC2)n2ncc(-c3ccccc3Cl)c2n1	4211	-5.0	10.1	-0.1	?
CCn1nc(NS(=O)(=O)c2ccccc2)c2cc3cccc(C)c3nc21	19546*	-8.4	-0.2	?	0.8
O=C(c1ccccc1)c1ccsc1C(=O)c1ccccc1	2546	8.6	1.1	0.1	8.2
CC(C)C[C@H](NC(=O)N1c2ccccc2NC(=O)[C@@H]1C(C)C)C(=O)N1CCC[C@@H]1C(=O)O	5011	-6.2	1.1	-2.1	-47.0
COCC(C)n1c(SCC(=O)Nc2c(C)n(C)n(-c3ccccc3)c2=O)nc2ccccc2c1=O (configuration not stated)	?	-2.2	2.3	-0.4	-1.5
CCOc1ccc(NC(=O)c2ccco2)cc1	24897*	0.6	6.8	?	-5.3
Nc1ccn([C@@H]2O[C@H](C(=O)Nc3cc(C(F)(F)F)cc(C(F)(F)F)c3)[C@@H](O)[C@H]2O)c(=O)n1	5095	5.4	.	0.6	-3.0
CCOC(=O)C1CCN(CC(O)COc2ccc(C(=O)CC)cc2)CC1 (configuration not stated)	22284*	-2.7	3.1	0.3	-1.3
Cc1nnc(SCC(=O)NCCN2C(=O)CSC2=O)n1-c1ccccc1	3453	-6.8	-7.8	-0.3	-2.6
CCOc1ccccc1NC(=O)C1CCCCN1S(=O)(=O)c1ccccc1 (configuration not stated)	3779	3.7	-4.8	-0.7	-0.8
COC(=O)c1c(NC(=O)c2cccnc2)sc(C)c1C	4650	-0.6	2.7	-0.4	-5.8
COc1ccc(C(=O)C2CCCN(Cc3c(O)cccc3OC)C2)cc1OC (configuration not stated)	4574	-18.4	7.9	-3.3	36.9*
Cc1ccc(-c2nnn(CC(=O)N(Cc3cccs3)C(C(=O)NC3CCCCC3)c3ccco3)n2)o1 (configuration not stated)	3220	-2.1	-4.3	0.2	5.5
CCCNC(=O)C1(C)CCCN(C(=O)c2ccccc2F)C1 (configuration not stated)	3878	-6.2	.	0.0	-5.3
CN(Cc1ccccc1)C(=O)CN1C(=O)C2C3C=CC(C3)C2C1=O (configuration not stated)	21276*	-1.6	7.1	-4.0	-5.4
COc1ccc2oc(=O)c(C(=O)N3CCN(C(=O)c4ccco4)CC3)cc2c1	3764	1.3	0.9	-3.8	-13.5
CCOC(=O)N1CCN(C(=O)Cn2c(=O)sc3ccccc32)CC1	9765	-11.1	4.3	-0.4	-6.4
C/C=C/C=N/Nc1nc(-c2ccc([N+](=O)[O-])cc2)cs1	2460	-2.0	-1.1	-0.9	-2.2
Cc1ccc(OCC(O)CN2CCN(c3ccc(C)cc3)CC2)cc1 (configuration not stated)	4328	-5.2	-2.4	-0.8	?
CCOC(=O)c1ccccc1NC(=O)CSc1nnc(Cc2cccn2C)n1-c1ccc(F)cc1	23284*	-5.8	5.9	0.8	-0.5
Cc1ccc2[nH]cc(C(=O)CN3CCN(C)CC3)c2c1	23399*	-1.5	3.4	?	-2.5
CCS(=O)(=O)N1Cc2ccccc2CC1C(=O)Nc1ccc(C)cc1 (configuration not stated)	22120*	-0.5	1.6	0.8	-1.2
C#CCN1C(=O)S/C(=C\c2ccc(N3CCOCC3)cc2C)C1=O	2666	-1.5	310.0*	0.0	1.2
